# Rows were chosen to be rich in hits. Some 6.5% of all compounds tested hit in one or more screens of this group.
# HCMV antiviral: qHTS Assay for inhibitors of the human cytomegalovirus (HCMV); HFF cells, HCMV-luciferase reporter, 72 h; hits give low values; activity change, negative = inhibition, % at 57.5 µM; 410,000 compounds, 4.5% hits; in the data active means activity change below about -60%; inconclusive means no clear call, values can overlap the other calls; inactive means above about -39%
#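 After 16 h attachment at 37C, HFF cells received test compound and HCMV-luciferase (1 PFU/cell); reporter luminescence read 72 h later, data normalized against buffer-only and known inhibitor Salinomycin.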
# Vaccinia Venus: qHTS for Stage-Specific Inhibitors of Vaccinia Orthopoxvirus: Venus Reporter Primary qHTS. Vaccinia virus Venus reporter expression, fluorescence. Potency, µM (series often up to 36.5 µM), for the others: at the highest dose activity change, negative = inhibition, usual class: inhibitors. 330,000 compounds, 0.46% hits; calls by dose curve; tested in A549 cells; further: potency means the concentration at half of the fitted maximal effect; nearly all actives have a fitted effect of over 30% in size
# FMDV antiviral: High Throughput Screening for Foot and Mouth Disease Virus Antivirals. FMDV antiviral cell-based qHTS. Potency, µM (doses to about 57.9 µM), without a hit: at the highest dose activity change, negative = inhibition, hits mostly inhibitors. 410,000 compounds, 1.2% hits. AID 1159524, 2015; calls by dose curve; tested in HEK293T cells; further: read-out not given here; potency means the concentration at half of the fitted maximal effect; nearly all actives have a fitted effect of over 45% in size
# Lassa entry inh: qHTS for Inhibitors of binding or entry into cells for Lassa Virus; Potency, µM (doses to about 37.9 µM), for inactives: top-dose activity change, negative = inhibition, actives largely listed as inhibitors; 300,000 compounds, 1.2% hits; Lassa virus pseudotype entry inhibition, cell reporter; AID 540256, 2011; calls by dose curve; tested in HEK293 cells; further: potency means the concentration at half of the fitted maximal effect; nearly all actives have a fitted effect of over 50% in size
# Marburg entry inh: qHTS for inhibitors of binding or entry into cells for Marburg Virus | Marburg virus pseudotyped entry inhibition, cell reporter | Potency, µM (titrated, usually from 37.8 µM), without a hit: at the highest dose activity change, negative = inhibition, most hits filed as inhibitors | 300,000 compounds, 1.8% hits | AID 540276, 2011; calls by dose curve; tested in HEK293 cells; further: potency means the concentration at half of the fitted maximal effect
# VACV mCherry inh: qHTS for Stage-Specific Inhibitors of Vaccinia Orthopoxvirus: mCherry Reporter Primary qHTS; Potency, µM (titrated, usually from 36.5 µM), inactives show at the highest dose activity change, negative = inhibition, hits mostly inhibitors; AID 720579, 2013; 310,000 compounds, 0.63% hits; Vaccinia virus mCherry reporter infection, fluorescence; calls by dose curve; tested in A549 cells; further: potency means the concentration at half of the fitted maximal effect; nearly all actives have a fitted effect of over 35% in size
# * = called active by the depositor; i = inactive; ? = inconclusive; nt = not tested or not shown; ! = not active in a repeat; [ ] = dose if it differs, or a comment. On the % scale 0 is the no-effect control and ±100 the full control effect.
SMILES,HCMV antiviral,Vaccinia Venus,FMDV antiviral,Lassa entry inh,Marburg entry inh,VACV mCherry inh
O=C(Cn1ncc2c3ccccc3n(Cc3ccccc3)c2c1=O)NCCc1ccc(Cl)cc1,-69*,?,-25%,11%[46.1 µM],11%[46.1 µM],?
Cc1cccc(-c2nc(CSCC(=O)N3CCN(c4ccccn4)CC3)c(C)o2)c1,-66*,nt,16µM*,?,?,nt
O=C(Nc1ccc(F)cc1F)N1CCCN(c2ccc(C(F)(F)F)cn2)CC1,-37,?,?,-11%,?,?
O=C(N/N=C\c1cn(-c2ccccc2)nc1-c1ccccc1)c1ccc(Br)o1,75,-29%,?,?,?,?
COc1ccc(NC(=O)N2c3ccc(OC)cc3[C@@H](NC(=O)OCc3ccccc3)[C@H](C)[C@H]2c2ccccc2)cc1,3,nt,nt,nt,nt,nt
Fc1ccc(Nc2cc3[nH]c(-c4ccccc4)cc3cn2)cc1,-6,nt,nt,nt,nt,nt
O=C(c1ccc(-c2ccc(Cl)cc2)o1)N1CCN(c2ccc([N+](=O)[O-])cc2Cl)CC1,-80*,-21%,-27%,?,-1%,-13%
Cn1cc(S(=O)(=O)c2cccc(Cl)c2)c(=O)c2cc(F)c(N3CCN(c4ccc(F)cc4)CC3)cc21,-40,-21%,11%,-12%[46.1 µM],nt,-3%
C[C@@H](ON=C1[C@H]2CCn3c(=O)n(-c4ccccc4)c(=O)n3[C@@H]2[C@H](O)[C@@H]2O[C@H]12)c1cn([C@H](CO)Cc2ccccc2)nn1,nt,nt,nt,?,-23%[14.2 µM],nt
COc1ccc(CC(=O)Nc2cccc(SC)c2)cc1OC,-66*,-16%,?,?,?,i
O=C(COC(=O)c1ccc2c(c1)OCCO2)Nc1ccc(F)cc1F,-21,-5%,19%,1%,29%,i
COc1ccc(Nc2ncnc3scc(-c4ccc(OC)cc4)c23)cc1,?,-29%,?,?,7.3µM*,?
Cc1nc2cc(C(=O)OCC(=O)NC(C)C(C)C)ccc2n1-c1ccccc1 (stereo unspecified),-8,-8%,7%,8.2µM*,?,i
Cc1cccc(NC(=O)/C(C#N)=C/c2cn(CC(=O)NCc3ccco3)c3ccccc23)c1,-63*,3%,-18%,6%,?,-12%
CCOc1ccc(OCc2cccc(C(=O)N/N=C/c3cccnc3)c2)cc1,83,-8%,-40%,1.6µM*,0.32µM*,-16%
O=C1c2ccccc2C(Nc2cccc(C(F)(F)F)c2)N1Cc1ccco1 (stereo unspecified),-31,?,?,?,14µM*,-23%
Cc1nn(-c2ccccc2)c(C)c1CC(=O)NCC1Cc2cc(-c3cncnc3)ccc2O1 (stereo unspecified),nt,2%,-11%,nt,nt,-11%
C=CCn1c(SCC(=O)c2cccs2)nc2sc(CC)cc2c1=O,?,nt,20µM*,?,?,nt
CC(C)(C)OC(=O)NCc1ccc(CNC(=O)c2[nH]cnc2C(=O)NCC(=O)OCc2ccccc2)cc1,?,-6%,28µM*,nt,nt,-1%
COc1ccc(-c2nc(Cn3c(SCc4ccc(F)cc4)nc4cccnc43)c(C)o2)cc1,-4,?,-20%,-13%[46.1 µM],nt,-28%
CCN(CC)CCN(C(=O)/C=C/c1cccs1)c1nc2ccc(OC)cc2s1,4,nt,-5%,nt,nt,nt
O=C1/C(=C\c2ccccc2)CCc2c1[nH]c1ccccc21,-7,nt,4%,?,16µM*,nt
CC(C)CCNC(=O)CSCc1cnn(-c2ccccc2)c1-n1cccc1,?,-15%,-15%,-2%[46.1 µM],0%[46.1 µM],-7%
COc1cc(C(C)=O)ccc1OCCCN1CCC(c2noc3cc(F)ccc23)CC1,15,nt,nt,nt,nt,nt
CC1Sc2ccc(S(=O)(=O)N3CCC(C(=O)NCCc4ccccc4)CC3)cc2NC1=O (stereo unspecified),53,-15%,-22%,?,?,-13%
CCN(CC)c1ccc2c(c1)OC(N)=C(C#N)C2c1cccnc1 (stereo unspecified),-85*,-13%,?,?,?,?
CCOc1ccccc1C(=O)Nc1ccc2nc(N(CC)CC)cc(C)c2c1,-24,-12%,-28%,11%[46.1 µM],?,-17%

# Screening data as filed in PubChem.
